This is a sample that favours compounds with a hit; in the whole collection about 9.5% have one here.
Pf growth 96h – P. falciparum growth inhibition at 96 hours. P. falciparum luciferase reporter growth, 96 h. Potency, µM (doses to about 28.7 µM), for inactives: at the highest dose activity change, negative = inhibition, hits mostly inhibitors. 320,000 tested, 6.9% active. AID 504834; active means well fitted inhibition curve with a large enough effect; inconclusive means small, poorly fitted or top-dose-only effect, or another doubt; inactive means no such curve, though single readings can be large or run the other way; further: on the % scale 0 is the no-effect control and ±100 the full control effect
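96 h incubation, 37 C, 5% CO2, of luciferase-reporter P. falciparum-infected RBCs (2% hematocrit, 0.05% parasitemia final) with test compounds; endpoint luminescence.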
SARS PLP yeast – SARS-CoV PLP inhibition in yeast; S. cerevisiae expressing SARS-CoV PLpro, growth rescue; AID 485353; Potency, µM (highest dose often 32.9 µM), for inactives: at the highest dose activity, positive = growth rescue, hits mostly activators; 330,000 tested, 0.19% active; further: 0% is about no effect; nearly all actives have a fitted effect of over 55% in size
Pf growth 48h – P. falciparum growth inhibition at 48 hours (one generation); P. falciparum luciferase growth in erythrocytes, 48 h; Potency, µM (doses to about 28.7 µM), for inactives: at the highest dose activity change, negative = inhibition, usual class: inhibitors; 310,000 tested, 5.9% active; active means well fitted inhibition curve with a large enough effect; inconclusive means small, poorly fitted or top-dose-only effect, or another doubt; inactive means no such curve, though single readings can be large or run the other way; further: on the % scale 0 is the no-effect control and ±100 the full control effect
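Luciferase-expressing parasites in RBCs, 2% Hct / 0.1% parasitemia final; RPMI 1640 + 0.5% Albumax; 37 C, 5% CO2, one generation; luminescence read-out, lower signal = inhibition.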
NS1 inh – inhibitors of influenza NS1 protein function. AID 2326. Potency, µM (doses to about 46.1 µM), without a hit: at the highest dose activity, positive = more growth. 270,000 tested, 0.4% active; further: actives are rising curves; nearly all actives have a fitted effect of over 50% in size
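A cell-based growth assay was used: compounds that relieve NS1-induced slow growth of budding yeast raise OD600. Assay medium was yeast nitrogen base with ammonium sulphate and -URA supplement, pH 6.0, with 2% galactose.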
RE007 growth inh – less growth of the S. pombe RE007 Vpr strain; S. pombe RE007 Vpr strain, BacTiter-Glo ATP luminescence, 24 h; Potency, µM (top dose mostly 92.2 µM), without a hit: top-dose activity change, negative = less growth, usual class: inhibitors; 360,000 tested, 0.21% active; AID 651644; active means well fitted falling curve with a large enough effect; inconclusive means small, poorly fitted or top-dose-only effect; inactive means no such curve, though single readings can be large or run the other way; further: on the % scale 0 is the no-effect control and ±100 the full control effect; nearly all actives have a fitted effect of over 50% in size
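Fission yeast strain RE007, carrying one chromosomally integrated HIV-1 vpr copy, was seeded at OD 0.01 in PMG+AL medium with 23 nL pinned compound. After 24 h at 30 °C and 99% humidity, viability was read by BacTiter-Glo luminescence.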
* = called active by the depositor; ! = a repeat was not active; [ ] = remark or other dose. Unless noted, the call rests on the fitted dose curve. Potency means the concentration at half of the fitted maximal effect.

`CCCCCCCCCCCCCCCC(=O)OCC(COP(=O)(O)OCC[N+](C)(C)C)OC(=O)CCCCCCCCCCCCCCC` (stereo not given) gave Pf growth 96h -11.1% and Pf growth 48h -4.1%.
CN(C)CCN(C)C1CN(Cc2ccc([N+](=O)[O-])cc2)S(=O)(=O)C1 (stereo not given) was read as RE007 growth inh -24.2%.
`COc1cc(C(=O)OC2C[C@H]3CC[C@@H](C2)N3)ccc1O` (stereo not given in full) gave Pf growth 96h inconclusive, SARS PLP yeast 0.2%, Pf growth 48h 11.7µM*, NS1 inh 3.9% and RE007 growth inh -3.9%.
Screening O=C(N/N=C/c1c(O)n(CCC2=CCCCC2)c(=S)[nH]c1=O)c1ccccc1 returned Pf growth 96h 4.8%, SARS PLP yeast 11.2µM*, Pf growth 48h 15.9%, NS1 inh inconclusive and RE007 growth inh 10.4%.
For CCOCCCN1C(=O)CN(C2CCCCC2)C(=O)C1c1ccc(OC)c(OC)c1 (stereo not given) the results were Pf growth 96h 0.2%, SARS PLP yeast -1.3%, Pf growth 48h -3.7%, NS1 inh -3.0% and RE007 growth inh 2.9%.
`CC(=O)Nc1ccc(S(=O)(=O)Nc2ccc(-n3cnnn3)cc2)cc1` gave Pf growth 96h inconclusive, SARS PLP yeast 1.2%, Pf growth 48h -20.3% and RE007 growth inh 11.6%.
Screening CCOC(=O)N1CCN(C(=O)CN(c2ccccc2OC)S(=O)(=O)c2ccc(C)cc2)CC1 returned Pf growth 96h 11.7µM*, SARS PLP yeast 1.9%, Pf growth 48h inconclusive, NS1 inh -3.0% and RE007 growth inh -2.2%.
OC(CNC1CCCCC1)COCCOc1ccc(Br)cc1 (stereo not given) was read as Pf growth 96h 11.7µM*, SARS PLP yeast -0.3%, Pf growth 48h 10.4µM*, NS1 inh 7.4% and RE007 growth inh 1.5%.
For COc1ccccc1N1CCN(C(=O)C(C)N(c2ccc(C)c(C)c2)S(C)(=O)=O)CC1 (stereo not given) the results were Pf growth 96h 11.7µM*, SARS PLP yeast 0.1%, Pf growth 48h inconclusive, NS1 inh -13.1% and RE007 growth inh -2.5%.
Screening CC[N+](CC)(CC#Cc1ccccc1)CC#Cc1ccccc1 returned Pf growth 96h inconclusive, SARS PLP yeast 1.2%, Pf growth 48h 1.47µM*, NS1 inh -2.0% and RE007 growth inh 6.0%.
For CCC(C)(C)C1CCC(=NNC(=S)Nc2ccccc2)CC1 (stereo not given) the results were Pf growth 96h 3.9%, SARS PLP yeast -0.6%, Pf growth 48h inconclusive and RE007 growth inh 21.7%.
For CN(C)CCCN(C(=O)c1ccc(S(=O)(=O)N2CCc3ccccc32)cc1)c1nc2ccc(Cl)cc2s1 the results were Pf growth 96h 5.22µM*, SARS PLP yeast -3.9%, Pf growth 48h 10.4µM*, NS1 inh 22.1% and RE007 growth inh -5.5%.
Screening CC1CC(C)CN(C(=O)c2ccc3c(=O)n(Cc4ccc5c(c4)OCO5)c(=S)[nH]c3c2)C1 (stereo not given) returned Pf growth 96h 7.38µM*, SARS PLP yeast 4.4%, Pf growth 48h -5.1%, NS1 inh -2.9% and RE007 growth inh -2.0%.
COc1ccc(N2C(=O)CC(N(CCc3ccc(S(N)(=O)=O)cc3)C(=S)Nc3ccccc3)C2=O)cc1 (stereo not given) was read as Pf growth 96h inconclusive, SARS PLP yeast 3.7%, Pf growth 48h inconclusive, NS1 inh -7.0% and RE007 growth inh 0.8%.
For CCC(=O)N(CCC(c1ccccc1)c1ccco1)Cc1cccs1 (stereo not given) the results were Pf growth 96h inconclusive, SARS PLP yeast -0.5%, Pf growth 48h inconclusive, NS1 inh 6.8% and RE007 growth inh -7.1%.
For COc1ccc(NC(=O)CN(C)C(=O)c2cccc(S(=O)(=O)N3CCCc4ccccc43)c2)cc1 the results were Pf growth 96h inconclusive, SARS PLP yeast 1.1%, Pf growth 48h 13.1µM* and RE007 growth inh 10.9%.
`COC(=O)[C@H](Cc1c[nH]c2ccccc12)NC(=O)NCc1ccc(OC)cc1` gave Pf growth 96h 15.9%, SARS PLP yeast 0.7%, Pf growth 48h 21.3%, NS1 inh 9.0% and RE007 growth inh -8.2%.
For CC1(C)O[C@H]2C[C@@H]3[C@H]4CCC5=CC(=O)C=C[C@]5(C)[C@@]4(F)[C@@H](O)C[C@]3(C)[C@]2(C(=O)CO)O1 the results were Pf growth 96h 9.53µM* and Pf growth 48h inconclusive.
For O=C(NNC(=O)c1cccc2ccccc12)c1ccc2c(c1)OCO2 the results were Pf growth 96h 85.5%, SARS PLP yeast -0.1%, Pf growth 48h 46.8%, NS1 inh -2.5% and RE007 growth inh 10.6%.
COC(=O)c1ccc(N2CCCCC2)c(NC(=O)c2ccco2)c1 was read as Pf growth 96h -1.2%, SARS PLP yeast 0.8%, Pf growth 48h inconclusive, NS1 inh 0.1% and RE007 growth inh 6.4%.
Screening CC12CCC(C(=O)N(CCCCN3CCN(c4ccccn4)CC3)C1=O)C2(C)C (stereo not given) returned Pf growth 96h 9.28µM*, SARS PLP yeast -4.7%, Pf growth 48h inconclusive, NS1 inh 7.3% and RE007 growth inh -21.2%.
For CCOC(=O)[C@H](CCc1ccccc1)N[C@@H](C)C(=O)N1CCC[C@H]1C(=O)O the results were Pf growth 96h 6.01µM*!, SARS PLP yeast -0.9%, Pf growth 48h -25.5%, NS1 inh -7.8% and RE007 growth inh 5.9%[18.4 µM].
For COCCCN(C(=O)Nc1ccc(C)c(C)c1)C(C)c1ccccn1 (stereo not given) the results were Pf growth 96h 13.1µM*, SARS PLP yeast 0.8%, NS1 inh -13.9% and RE007 growth inh -2.0%.
`Oc1ccc2ccccc2c1CN1CCCCC1` gave RE007 growth inh -25.5%.
Screening S=C(NCC1CCCO1)Nc1cccc(Cl)c1 (stereo not given) returned Pf growth 96h 11.9%, SARS PLP yeast 0.2%, Pf growth 48h 7.2%, NS1 inh 6.5% and RE007 growth inh -1.0%.
For CCOc1cc(/C=N/NS(=O)(=O)c2ccc(OC)cc2)ccc1OCCN1CCOCC1 the results were Pf growth 96h 5.22µM*, SARS PLP yeast 8.7%, Pf growth 48h 0.1%, NS1 inh 3.0% and RE007 growth inh -2.7%.
Cc1ccc(C)c(NC(=O)CSc2nnc(C3CCCCC3)o2)c1 was read as Pf growth 96h -21.5%, SARS PLP yeast -18.1%, Pf growth 48h 14.0%, NS1 inh -2.4% and RE007 growth inh 15.1%.
`O=C(O)c1ccc(N[C@H](c2ccccc2)c2ccc3cccnc3c2O)cc1` gave NS1 inh -4.5%.
Cc1ccc(CNC(=O)[C@H](C)NC(=O)C2CCN(C(=O)[C@@H]3CCCN3C(=O)OC(C)(C)C)CC2)cc1 was read as Pf growth 96h inconclusive, SARS PLP yeast -7.0%, Pf growth 48h inconclusive, NS1 inh -23.3% and RE007 growth inh 1.3%.
For O=C(c1cccs1)[C@@H]1[C@@H]2C(=O)N(Cc3ccc4c(c3)OCO4)C(=O)[C@@H]2C2c3ccccc3C=CN21 (stereo not given in full) the results were Pf growth 96h 10.4µM*, SARS PLP yeast -5.5%, Pf growth 48h inconclusive and NS1 inh inconclusive.
CCn1cc(C(=O)NCC(OC)OC)c(=O)c2cc(S(=O)(=O)N3CCC(C)CC3)ccc21 was read as Pf growth 96h inconclusive, SARS PLP yeast -2.7%, Pf growth 48h -2.0%, NS1 inh -8.2% and RE007 growth inh 6.5%.

Screens: PubChem BioAssay, National Center for Advancing Translational Sciences (NCATS)
